# Experimental data published in PubChem BioAssay (NCATS).
# Records with an inconclusive call do not appear. Entries that show only a call come without a potency. Calls of active or inactive are those of the source. Calls follow the shape of the dose curve; as a rule, active = well fitted inhibition curve with a large enough effect; inconclusive = small, poorly fitted or top-dose-only effect; inactive = flat fitted curve, though single readings scatter.
# Target: Calcium and integrin-binding protein 1 (Homo sapiens) (UniProt Q99828)
# Sequence (Q99828 whole entry, looked up): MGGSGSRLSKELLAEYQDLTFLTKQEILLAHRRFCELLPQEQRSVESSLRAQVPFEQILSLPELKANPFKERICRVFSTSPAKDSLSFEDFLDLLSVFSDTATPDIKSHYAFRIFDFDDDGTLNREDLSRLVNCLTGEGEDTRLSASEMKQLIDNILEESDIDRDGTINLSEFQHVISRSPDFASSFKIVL
# Test: Primary qHTS for Identification of Calcium Integrin Binding Protein 1 (CIB1) Competitor (AID 1508620); also: top concentration of the series differs between compounds
# Settings: CIB1-GST / FITC-alphaIIb peptide fluorescence polarization; series mostly up to 114 µM
# Outline: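 Fluorescence polarization competition: GST-tagged CIB1 (1 uM final) preincubated with compound 15 min at room temperature, then FITC-labelled alphaIIb peptide (100 nM final) added. After 15 min at room temperature, polarization read at Ex 480/Em 540.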
row,Structure (SMILES),Potency
1,O=C(c1cn(Cc2cncn2Cc2ccc(Br)cc2)cc1-c1cccc2ccccc12)N1CCOCC1,inactive
2,COc1ccc(-c2c(-c3cc(C(=O)O)ccn3)ncn2C)cc1,inactive
3,CC1OC(OC2C(C)OC(OC3C(O)C(CO)OC(O[C@H]4CC[C@@]5(C)C(CC[C@]6(C)C5CC=C5C7[C@@H](C)[C@H](C)CC[C@]7(C(=O)O)CC[C@]56C(=O)O)C4(C)C)C3O)C(O)C2O)C(O)C(O)C1O (stereo not given in full),inactive
4,CC1CCC2(CO)C(C(=O)O)=CCCC2C1(C)CCc1ccoc1 (stereo not given),inactive
5,COc1cc(C(=O)NC2CCN(C)CC2)ccc1Nc1ncc2c(n1)N(C1CCCC1)CC(F)(F)C(=O)N2C,inactive
6,N#Cc1cnc2cnc(NCc3cccnc3)cc2c1Nc1ccc(F)c(Cl)c1,inactive
7,C=C[C@]1(C)C[C@H](O)[C@@H]2[C@H](OC(=O)[C@@H]2C)C1/C(C)=C/O[C@@H]1O[C@H](CO)[C@@H](O)[C@H](O)[C@H]1O (stereo not given in full),inactive
8,COc1c2c(c(C)c3c1C(=O)OC3)OC1(C)CC(O)C34OC(OC)(CC(OC(C)=O)C3(C)C1C2)OC4(C)C (stereo not given),inactive
9,CC(C)=CCC[C@](C)(O[C@@H]1O[C@H](CO)[C@@H](O)[C@H](O)[C@H]1O)[C@H]1CC[C@]2(C)[C@@H]1[C@H](O)CC1[C@@]3(C)CC[C@H](O)C(C)(C)C3[C@@H](O[C@@H]3O[C@H](CO)[C@@H](O)[C@H](O)[C@H]3O)C[C@]12C (stereo not given in full),inactive
10,CC(C)c1cc(C(=O)N2CC[C@H](NC(=O)C3CC3)C2)n[nH]1,inactive
11,CC(C)(C)NCCCNC(=O)c1cccc(Br)c1,inactive
12,N=c1nc2n(cc1F)C1OC(CO)C(O)C1O2 (stereo not given),inactive
13,C[C@@H]1CC[C@]2(C(=O)OC3OC(CO)C(O)C(O)C3O)CC[C@]3(C)C(=CCC4[C@@]5(C)CC[C@H](O)[C@](C)(C(=O)O)C5CC[C@]43C)C2[C@]1(C)O (stereo not given in full),inactive
14,CC1(C)CCCC2(C)C1CC(=O)C13CC(CCC12)C(O)(CO)C3 (stereo not given),inactive
15,CC1CC(=O)C2=C(CCC3(O)C(O)c4c(O)cccc4C(=O)C23O)C1 (stereo not given),inactive
16,Cn1cncc1C(N)(c1ccc(Cl)cc1)c1ccc2c(c1)c(-c1cccc(Cl)c1)cc(=O)n2C (stereo not given),inactive
17,C/C(=C/CO)CC[C@@H]1[C@@](C)(O)CCC2C(C)(C)CCC[C@]21C (stereo not given in full),inactive
18,NC(=O)c1csc(C2OC(CO)C(O)C2O)n1 (stereo not given),inactive
19,C=C1CCC2C(C)(C(=O)OC)CCCC2(C)C1CCC(C)CC(=O)O (stereo not given),inactive
20,C=C1CCC[C@]2(C)CC[C@@H](C(=C)C(=O)O)[C@H](O)[C@@H]12,inactive

row,Structure (SMILES),Potency
1,CC1(C)[C@@H](O)CC[C@]2(C)[C@H]3CC=C4[C@@H]5C[C@](C)(C(=O)O)CC[C@]5(C)CC[C@@]4(C)[C@]3(C)CC[C@@H]12,inactive
2,O=C(O)CC1CCC(c2ccc(-c3ccc4nc(C(=O)NCc5ccc(OC(F)(F)F)cc5)cn4c3)cc2)CC1 (stereo not given),inactive
3,C[C@@H]1CCC/C=C/[C@H]2CC(=O)C[C@@H]2[C@@H](O)/C=C/C(=O)O1,inactive
4,C[S+](CC[C@H](N)C(=O)[O-])C[C@H]1O[C@@H](n2cnc3c(N)ncnc32)[C@H](O)[C@@H]1O (stereo not given in full),inactive
5,C=C[C@H]1C(O[C@@H]2O[C@H](CO)[C@@H](O)[C@H](O)[C@H]2O)OC=C2C(=O)N3CCc4c([nH]c5ccccc45)C3CC21 (stereo not given in full),inactive
6,OC[C@H]1O[C@@H](OCCc2ccc(O)cc2)[C@H](O[C@@H]2OC[C@](O)(CO)[C@H]2O)[C@@H](O)[C@@H]1O,inactive
7,C[C@@H]1O[C@@H](O[C@H]2[C@@H]3C=CO[C@@H](O[C@@H]4O[C@H](CO)[C@@H](O)[C@H](O)[C@H]4O)[C@@H]3[C@@]3(CO)O[C@@H]23)[C@H](OC(=O)/C=C/c2ccc(O)c(O)c2)[C@H](O)[C@H]1O,inactive
8,O=C(NCc1ccccn1)Nc1nnc(-c2ccco2)o1,inactive
9,Cc1c(CN2CCN(C(=O)C(C)O)CC2)sc2c(N3CCOCC3)nc(-c3cnc(N)nc3)nc12 (stereo not given),inactive
10,c1cc(OCCCN2CCCCC2)ccc1CN1CCCCC1,inactive
11,Cn1nnc(-c2ccc(-c3ccc(N4C[C@H](COP(=O)(O)O)OC4=O)cc3F)cn2)n1,inactive
12,CC(c1ncncc1F)C(O)(Cn1cncn1)c1ccc(F)cc1F (stereo not given),inactive
13,COC(=O)c1ccnc(-c2cc(C(=O)NCCc3ccccc3)ccn2)c1,inactive
14,CC/C=C\CCO[C@@H]1O[C@H](CO)[C@@H](O)[C@H](O)[C@H]1O,inactive
15,CC(=O)SCC(=O)c1ccc(NS(=O)(=O)c2ccc(OCCCN(C)C)cc2)nc1,inactive
16,CC(=O)O[C@@H]1C[C@@H](OC(C)=O)C(C)(C)/C=C/[C@H](C)[C@H](OC(C)=O)[C@@]2(O)C[C@H](C)[C@H](OC(=O)c3ccccc3)[C@@H]2/C=C/1C,inactive
17,CC(C)C(NC(=O)c1ccc2ccccc2n1)C(=O)NC(CC(=O)O)C(=O)COc1c(F)cccc1F (stereo not given),inactive
18,C/C=C1\[C@H](O[C@@H]2O[C@H](CO)[C@@H](O)[C@H](O)[C@H]2O)OC=C2C(=O)OCCc3ccc(O)c(c3)Oc3ccc(cc3)CCOC(=O)C[C@H]21,inactive
19,OC1CCC(Nc2ncc3nc(Nc4c(F)cc(F)cc4F)n([C@H]4CCOC4)c3n2)CC1 (stereo not given in full),inactive
20,CC(=O)OC[C@H]1O[C@H](O[C@]2(CO)O[C@H](CO)[C@@H](OC(=O)/C=C/c3ccccc3)[C@@H]2O)[C@H](O)[C@@H](O)[C@@H]1O,inactive
